Measured values taken from paper PMC5540273 (PLoS ONE, 2017).

Tests used:
Conditions in all cases: concentration: 1 μM,replicates: in singlicate; n = 1
PLK2 = tested on: PLK2
PLK3 = tested on: PLK3
PLK4 = tested on: PLK4
PRKCD = tested on: PRKCD
PRKCE = tested on: PRKCE
PRKCH = tested on: PRKCH
PRKCI = tested on: PRKCI
PRKCQ = tested on: PRKCQ
PRKD1 = tested on: PRKD1
PRKD2 = tested on: PRKD2
PRKD3 = tested on: PRKD3
PRKG1 = tested on: PRKG1
PRKG2 = tested on: PRKG2
PRKR = tested on: T1, PRKR
T1 construct: gene EIF2AK2

PRKX = tested on: PRKX
PRP4 = tested on: PRP4
PYK2 = tested on: T2, PYK2
T2 construct: gene PTK2B

QSK = tested on: QSK
RAF1 = tested on: RAF1
RET = tested on: RET
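Further: KINOMEscan kinase panel screen.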

Compound	%Inh (PLK2) [%]	%Inh (PLK3) [%]	%Inh (PLK4) [%]	%Inh (PRKCD) [%]	%Inh (PRKCE) [%]	%Inh (PRKCH) [%]	%Inh (PRKCI) [%]	%Inh (PRKCQ) [%]	%Inh (PRKD1) [%]	%Inh (PRKD2) [%]	%Inh (PRKD3) [%]	%Inh (PRKG1) [%]	%Inh (PRKG2) [%]	%Inh (PRKR) [%]	%Inh (PRKX) [%]	%Inh (PRP4) [%]	%Inh (PYK2) [%]	%Inh (QSK) [%]	%Inh (RAF1) [%]	%Inh (RET) [%]
O=C(Nc1cccc(Oc2ccc3nccn3n2)c1)Nc1cccc(C(F)(F)F)c1	0	0	0	10	0	0	11	9	2	24	20	6	0	0	0	11	3	14	90	86
O=C(Nc1cccc(C(F)(F)F)c1)c1cccc(Oc2ccc3nccn3n2)c1	11	0	0	22	1	0	13	51	0	0	0	19	1	0	17	8	0	6	75	69
Cn1ccc2ncnc(Oc3ccc(NC(=O)Nc4cncc(C(F)(F)F)c4)c(Cl)c3)c21	0	0	0	2	0	20	0	23	0	0	0	0	0	0	0	6	2	0	100	100
CN(c1cccc(CNc2nc(Nc3ccc4c(c3)CC(=O)N4)ncc2C(F)(F)F)c1)S(C)(=O)=O	70	69	89	27	16	0	22	38	27	39	28	0	0	0	0	0	71	0	0	85
CC(=O)Nc1ccc(-c2cc3ncnc(SCC(=O)O)c3s2)cc1	15	7	47	22	10	1	0	18	22	0	7	1	10	23	24	22	0	1	14	15
Cc1n[nH]c2cc(Nc3ccnc(Nc4cccc(CN5CCOCC5)c4)n3)ccc12 [GW682569]	15	53	72	0	51	0	26	0	0	0	18	0	3	23	0	65	0	0	0	56
CCN1CCN(CCCC(=O)Nc2n[nH]c3nc(-c4ccc(O)cc4)c(Br)cc23)CC1 [SB-731579]	0	0	0	64	70	19	2	0	1	0	0	3	6	0	0	0	0	50	17	23
Cc1ccc(C(=O)Nc2ccc(Oc3ccc4nc(NC(=O)C5CC5)cn4c3)c(F)c2)c(=O)n1-c1ccccc1	0	0	35	0	0	0	28	24	0	0	0	5	0	4	0	38	19	0	82	100
COc1cc2ncn(-c3cc(OCC4CCCCC4)c(C(N)=O)s3)c2cc1OC [GSK204559]	99.3	99.3	4	24	0	30	0	32	0	0	2	9	0	0	10	0	0	12	9	17
COC(=O)c1cccc(NC(=O)NC2CCN(c3ccnc(NCc4ccc(F)cc4)n3)CC2)c1 [GSK1379860]	0	0	0	0	0	32	28	26	12	2	25	0	0	0	9	30	9	9	15	9
Cn1ccc2ncnc(Oc3ccc(NC(=O)Nc4cccc(C(F)(F)F)c4)c(Cl)c3)c21	2	22	9	0	0	0	8	7	0	15	9	0	7	0	0	5	6	0	80	100
OCCn1cc(-c2cnc3nnn(Cc4ccc5ncccc5c4)c3n2)cn1	0	50	4	0	49	0	0	0	5	0	0	0	0	0	0	0	0	0	0	0
C[C@@H]1CCN(C(=O)N2CCCC2)C[C@@H]1N(C)c1ncnc2[nH]ccc12	20	21	44	17	17	13	30	0	0	54	26	29	13	0	0	0	0	0	10	41
O=C1NCCc2[nH]c(-c3ccncc3)cc21	37	40	30	27	59	58	18	46	72	0	43	83	99.1	9	28	43	0	0	17	0
FC(F)(F)c1cc(Br)cc(Nc2nccc(-c3cnn4ncccc34)n2)c1 [GW810578]	24	13	26	16	4	7	0	1	4	0	0	25	0	0	0	0	80	12	0	0
Cn1ccc2ncnc(Oc3ccc(NC(=O)Nc4cc(C(C)(C)C)on4)c(Cl)c3)c21	4	7	19	21	0	0	6	27	0	7	0	0	33	0	17	23	16	0	78	100
CCOC(=O)N1CCC(n2cnc(-c3ccc(F)cc3)c2-c2ccnc(N)n2)CC1 [SB-219952]	2	0	25	0	4	0	8	1	32	5	0	40	26	0	8	0	10	0	0	30
COc1cccc(CNC(=O)NC2CCN(c3ccnc(Nc4cc(OC)c(OC)c(OC)c4)n3)C2)c1 (stereo not drawn) [GSK1379765]	0	0	43	0	17	12	31	37	0	3	0	3	0	0	33	48	0	0	21	19
CC(C(=O)NC1CCN(c2ccnc(Nc3ccc(F)cc3)n2)C1)c1ccc(Cl)cc1 (stereo not drawn) [GSK1379713]	0	0	0	0	3	8	11	21	0	0	2	9	0	0	6	0		0	0	0
Cn1ccc2ncnc(Oc3ccc(NC(=O)Nc4cccc(C(F)(F)F)c4)c(F)c3)c21	12	33	31	0	0	0	39	0	0	3	0	18	17	10	0	14	11	0	80	100
